According to PubChem BioAssay:
Calls of active or inactive are those of the source. Unless noted, no rule for the calls is given here.

What was measured:
[1] = compounds binding Alexa647 anti-His antibody – biochemical, small-molecule microarray, 635 nm fluorescence, artefact control for SMM control protein annotation, primary screen (AID 1128); conditions: higher = more signal;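 also: score merges feature fluorescence with signal-to-noise for each printed compound spot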
[2] = test system: Human papillomavirus type 1a E7 protein (residues 1-88); assay: HPV1a E7 small-molecule binders, primary screen, biochemical, small-molecule microarray, residues 1-88, 635 nm (AID 1129); conditions: small-molecule microarray binding, fluorescence 635 nm; higher = more signal
[3] = target: Focal adhesion kinase 1 (Homo sapiens) (UniProt Q05397); assay: PTK2 protein binding on printed compound slides – biochemical, small-molecule microarray, 635/667 nm fluorescence, BSA, DTT, primary screen (AID 1130); conditions: 635 nm fluorescence, higher = more signal;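 also: composite of spot emission at 667 nm and signal to noise over triplicate slides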
[4] = test system: Fibrinogen (Alexa647-labelled); assay: Alexa647-fibrinogen binding to printed small molecules – biochemical, small-molecule microarray, 635/667 nm fluorescence, artefact control for SMM control-protein annotation, profiling panel (AID 1131); conditions: fibrinogen-A647 binding fluorescence, higher = more signal;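 also: z-score merges 667 nm fluorescence with per-spot signal-to-noise over triplicate slides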
[5] = target: Follistatin (Homo sapiens) (UniProt P19883); assay: FST protein binding to printed compounds – biochemical, small-molecule microarray, 635/667 nm fluorescence, primary screen (AID 1132); conditions: 635 nm fluorescence, higher = more signal
[6] = target: Fibroblast growth factor 2 (Homo sapiens) (UniProt P09038); assay: basic fibroblast growth factor binding to printed compounds – biochemical, small-molecule microarray, 635/667 nm fluorescence, primary screen (AID 1133); conditions: FGF2, fluorescence 635/667, higher = more signal
[7] = JC-1 mitochondrial potential readout, lung cancer cells – cell-based, A549, JC-1 fluorescence, basal, 24 h, 100 nL, profiling panel (AID 1138); conditions: higher = more signal;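 also: A549 lung adenocarcinoma cells under basal conditions with no added stimulus; test concentration not given here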
[8] = test system: Lefty1; assay: Lefty1 protein binding to printed compounds – biochemical, small-molecule microarray, 635/667 nm fluorescence, primary screen (AID 1139); conditions: fluorescence 635/667, higher = more signal
[9] = test system: wheat germ agglutinin (Triticum aestivum), Alexa647-labelled; assay: Alexa647-WGA lectin binding to printed small molecules – biochemical, small-molecule microarray, 635/667 nm fluorescence, artefact control for SMM control-protein annotation, profiling panel (AID 1140); conditions: WGA-A647 binding, 635 nm fluorescence, higher = more signal;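 also: score merges 667 nm feature emission with signal to noise over triplicate slides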
[10] = target: Luciferin 4-monooxygenase (Photinus pyralis) (UniProt P08659); assay: inhibition of purified Photinus pyralis luciferase – biochemical, luminescence, purified enzyme, 2006 set, primary screen (AID 1141); conditions: purified firefly luciferase, SteadyGlo luminescence, 30 min; higher = more signal, called active from +8 up or from −8 down;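 also: cell-free assay with purified firefly luciferase at 100 ng per well in PBS; test concentration not given here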
[11] = test system: Wnt5a (protein binding on small-molecule microarray); assay: small molecules binding Wnt5a protein – biophysical, small-molecule microarray, 635/667 nm fluorescence, primary screen (AID 1142); conditions: 635 nm fluorescence, higher = more signal;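 also: fluorescence read at 667 nm with signal to noise per printed feature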
[12] = ATP-based viability of Huh7 replicon cells – cell-based, CellTiter-Glo luminescence, basal, 48 h, cytotoxicity control for HCV replication inhibitor project, primary screen (AID 1143); conditions: higher = more signal, called active from +8 up or from −8 down;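 also: Huh7 hepatoma cells carrying a hepatitis C replication reporter with no stimulus; test concentration not given here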
[13] = Pseudomonas biofilm growth suppression – PAO1 strain, BacTiter-Glo luminescence, LB-PBS, primary screen (AID 1144); conditions: P. aeruginosa PAO1 biofilm, 12 h, higher = more signal
[14] = basal CRE-LacZ reporter activity in PC12 – cell-based, unstimulated, primary screen (AID 1145); conditions: no forskolin, luminescence, 4.5 h, higher = more signal, called active from +8 up or from −8 down
[15] = forskolin-driven CRE-LacZ activity in PC12 – cell-based, CRE-LacZ reporter, forskolin-stimulated, primary screen (AID 1146); conditions: luminescence, 4.5 h, higher = more signal, called active from +8 up or from −8 down;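 also: PC12 cells with 6xCRE LacZ reporter stimulated by forskolin 10 µM; beta-galactosidase reporter signal reflecting CREB driven transcription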
[16] = target: Streptavidin (Streptomyces avidinii) (UniProt P22629); assay: compounds binding control protein streptavidin – biophysical, small-molecule microarray, 635/667 nm fluorescence, artefact control for SMM compound annotation, primary screen (AID 1147); conditions: higher = more signal;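 also: signal reflects streptavidin binding to arrayed compounds as a control protein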
[17] = probe aInhba binding on compound microarray – biochemical, small-molecule microarray, 635/667 nm fluorescence, primary screen (AID 1148); conditions: higher = more signal;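 also: score merges 667nm spot fluorescence with signal-to-noise for antibody binding to printed compounds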
[18] = target: Torsin-1A (Homo sapiens) (UniProt O14656); assay: TOR1A wild-type binding on microarray – cell lysate, small-molecule microarray, lysate, 635/667 nm, primary screen (AID 1149); conditions: COS7 hTOR1A-WT lysate, 635 nm fluorescence, higher = more signal
[19] = target: Torsin-1A (Homo sapiens) (UniProt O14656); assay: torsin A mutant lysate binding on microarrays – cell lysate, small-molecule microarray, COS7 lysate, 635/667 nm fluorescence, primary screen (AID 1150); conditions: COS7 hTOR1A mutant lysate, 635 nm fluorescence, higher = more signal;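 also: score pools 667 nm emission and signal to noise measuring lysate protein binding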
[20] = test system: Sonic hedgehog protein (Shh); assay: Sonic hedgehog microarray binding compounds – biochemical, small-molecule microarray, 635/667 nm fluorescence, primary screen (AID 1151); conditions: 635 nm fluorescence, higher = more signal;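 also: Shh protein binding to compounds spotted on small-molecule microarray slides; score combines spot fluorescence intensity with signal-to-noise across triplicate slides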

Chain of Streptavidin (Streptomyces avidinii) (P22629 whole entry, looked up): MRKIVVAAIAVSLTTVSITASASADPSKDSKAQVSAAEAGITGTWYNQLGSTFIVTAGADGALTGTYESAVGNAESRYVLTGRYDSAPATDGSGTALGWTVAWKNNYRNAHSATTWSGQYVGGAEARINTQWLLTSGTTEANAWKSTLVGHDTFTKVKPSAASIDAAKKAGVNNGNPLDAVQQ
Chain of Follistatin (Homo sapiens) (P19883 whole entry, looked up): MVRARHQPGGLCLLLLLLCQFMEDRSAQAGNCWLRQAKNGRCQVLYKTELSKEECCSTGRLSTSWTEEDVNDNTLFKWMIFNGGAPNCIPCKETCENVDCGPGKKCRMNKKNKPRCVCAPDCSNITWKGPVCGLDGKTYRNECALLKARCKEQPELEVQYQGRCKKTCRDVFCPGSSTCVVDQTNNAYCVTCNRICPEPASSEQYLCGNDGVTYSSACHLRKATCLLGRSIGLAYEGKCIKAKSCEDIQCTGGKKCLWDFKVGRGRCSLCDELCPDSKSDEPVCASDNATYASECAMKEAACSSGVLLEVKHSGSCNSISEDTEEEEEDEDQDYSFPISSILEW
Chain of Luciferin 4-monooxygenase (Photinus pyralis) (P08659 whole entry, looked up): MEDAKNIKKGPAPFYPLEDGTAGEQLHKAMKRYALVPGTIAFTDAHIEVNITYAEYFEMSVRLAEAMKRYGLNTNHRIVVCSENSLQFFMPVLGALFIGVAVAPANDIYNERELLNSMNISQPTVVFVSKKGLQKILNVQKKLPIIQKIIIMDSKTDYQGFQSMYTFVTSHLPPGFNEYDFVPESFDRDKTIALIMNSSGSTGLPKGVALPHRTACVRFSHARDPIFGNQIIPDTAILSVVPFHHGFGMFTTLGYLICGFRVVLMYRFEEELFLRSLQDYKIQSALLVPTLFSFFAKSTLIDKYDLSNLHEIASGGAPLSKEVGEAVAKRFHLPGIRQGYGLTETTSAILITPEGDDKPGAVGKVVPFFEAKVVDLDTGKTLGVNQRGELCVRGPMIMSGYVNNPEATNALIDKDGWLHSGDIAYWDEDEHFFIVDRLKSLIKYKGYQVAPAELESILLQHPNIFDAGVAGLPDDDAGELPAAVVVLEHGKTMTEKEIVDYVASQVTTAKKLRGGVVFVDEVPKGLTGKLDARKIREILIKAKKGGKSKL
Chain of Focal adhesion kinase 1 (Homo sapiens) (Q05397 whole entry, looked up): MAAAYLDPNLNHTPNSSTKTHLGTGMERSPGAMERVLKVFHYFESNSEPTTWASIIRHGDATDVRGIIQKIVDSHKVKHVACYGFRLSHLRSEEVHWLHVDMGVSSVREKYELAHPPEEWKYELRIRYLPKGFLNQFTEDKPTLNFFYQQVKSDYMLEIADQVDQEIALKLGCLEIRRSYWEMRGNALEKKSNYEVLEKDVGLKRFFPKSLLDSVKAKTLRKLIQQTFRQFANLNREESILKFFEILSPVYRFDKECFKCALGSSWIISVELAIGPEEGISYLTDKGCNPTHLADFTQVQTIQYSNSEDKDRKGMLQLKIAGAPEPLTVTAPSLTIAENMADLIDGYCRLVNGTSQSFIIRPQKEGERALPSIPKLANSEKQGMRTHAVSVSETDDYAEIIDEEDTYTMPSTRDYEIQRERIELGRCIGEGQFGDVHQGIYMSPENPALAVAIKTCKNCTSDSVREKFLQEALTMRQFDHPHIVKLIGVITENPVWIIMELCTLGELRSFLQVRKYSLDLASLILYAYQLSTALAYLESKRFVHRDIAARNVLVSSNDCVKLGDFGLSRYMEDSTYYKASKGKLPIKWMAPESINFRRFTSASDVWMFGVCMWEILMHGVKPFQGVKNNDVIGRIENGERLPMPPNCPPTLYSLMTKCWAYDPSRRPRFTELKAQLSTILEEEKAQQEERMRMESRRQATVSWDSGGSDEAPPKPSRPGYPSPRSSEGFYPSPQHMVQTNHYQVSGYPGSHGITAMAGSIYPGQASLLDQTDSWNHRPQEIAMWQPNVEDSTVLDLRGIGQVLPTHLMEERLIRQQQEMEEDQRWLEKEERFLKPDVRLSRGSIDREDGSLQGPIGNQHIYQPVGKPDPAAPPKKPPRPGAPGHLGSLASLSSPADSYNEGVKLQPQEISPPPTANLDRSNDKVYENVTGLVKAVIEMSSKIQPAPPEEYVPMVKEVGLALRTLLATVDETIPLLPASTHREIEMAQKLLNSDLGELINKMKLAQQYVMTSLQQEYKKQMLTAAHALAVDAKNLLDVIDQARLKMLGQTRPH
Chain of Torsin-1A (Homo sapiens) (O14656 whole entry, looked up): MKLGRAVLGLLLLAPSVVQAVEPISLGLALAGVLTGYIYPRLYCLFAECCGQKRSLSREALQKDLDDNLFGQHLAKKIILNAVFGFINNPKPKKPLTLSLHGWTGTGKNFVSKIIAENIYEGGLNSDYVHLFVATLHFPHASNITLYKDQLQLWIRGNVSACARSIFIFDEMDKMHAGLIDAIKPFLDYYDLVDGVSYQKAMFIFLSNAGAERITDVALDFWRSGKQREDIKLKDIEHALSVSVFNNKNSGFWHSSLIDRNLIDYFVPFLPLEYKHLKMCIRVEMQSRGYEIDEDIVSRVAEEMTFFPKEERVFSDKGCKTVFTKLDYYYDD
Chain of Fibroblast growth factor 2 (Homo sapiens) (P09038 whole entry, looked up): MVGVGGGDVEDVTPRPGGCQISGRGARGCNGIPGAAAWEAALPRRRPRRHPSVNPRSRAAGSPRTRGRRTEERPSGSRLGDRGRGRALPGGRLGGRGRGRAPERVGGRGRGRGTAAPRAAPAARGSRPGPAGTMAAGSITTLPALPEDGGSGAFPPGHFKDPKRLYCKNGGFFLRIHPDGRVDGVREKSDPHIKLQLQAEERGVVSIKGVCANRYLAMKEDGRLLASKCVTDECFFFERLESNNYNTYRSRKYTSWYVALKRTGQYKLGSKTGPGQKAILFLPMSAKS

| Compound | composite z-score [1] | composite z-score [2] | composite z-score [3] | composite z-score [4] | composite z-score [5] | composite z-score [6] | z-score [7] | composite z-score [8] | composite z-score [9] | z-score [10] | composite z-score [11] | z-score [12] | z-score [13] | z-score [14] | z-score [15] | composite z-score [16] | composite z-score [17] | composite z-score [18] | composite z-score [19] | composite z-score [20] |
| --- | --- | --- | --- | --- | --- | --- | --- | --- | --- | --- | --- | --- | --- | --- | --- | --- | --- | --- | --- | --- |
| COc1ccc([C@H]2OC[C@@H]3C[C@H](Cc4ccccc4)C(=O)N32)cc1 | 0.606 | 0.358 | 0.0039 | 0.179 | 0.416 | 0.511 | 0.239 | 0.374 | 0.582 | -0.0539 (inactive) | 0.204 | -3.52 (inactive) | 0.305 (inactive) | 1.99 (inactive) | 0.213 (inactive) | -0.371 | -0.0962 | 0.48 | 0.0464 | 0.532 |
| COc1ccccc1CN1C(=O)c2ccccc2[C@](Cc2ccccc2I)(C(=O)O)[C@@H]1c1ccc(CO)cc1 | 1.76 | 1.21 | 0.758 | 0.809 | 1.26 | 1.33 | 0.227 | 0.74 | 0.762 | -1.01 (inactive) | 0.638 | -1.03 (inactive) | 0.776 (inactive) | 0.145 (inactive) | -0.677 (inactive) | 1.09 | 0.0753 | 0.399 | 1.54 | 1.61 |
| CC(C)NC(=O)[C@@]1(C)c2ccccc2C(=O)N(Cc2ccc(OC(F)(F)F)cc2)[C@H]1c1ccc(CO)cc1 | 0.22 | -0.14 | -0.232 | -0.535 | -0.333 | -0.843 | -0.19 | -1.44 | -0.641 | -0.183 (inactive) | -0.766 | -1.98 (inactive) | -0.539 (inactive) | -0.411 (inactive) | -1.48 (inactive) | -0.933 | -0.183 | -2.23 | 0.492 | -0.354 |
| COc1ccc([Si](C)(C)[C@@H]2[C@@H](CCO)O[C@]3(C(=O)N(Cc4ccccc4)c4ccc(N5C(=O)c6cccc7cccc5c67)cc43)[C@H]2C)cc1 | -0.435 | -0.0814 | 0.15 | -0.304 | -0.384 | -0.176 | -0.0894 | -0.52 | 0.342 | -1.04 (inactive) | -0.328 | -4 (inactive) | -0.441 (inactive) | 2.39 (inactive) | 0.302 (inactive) | 0.305 | -0.179 | -1.07 | -0.909 | -0.204 |
| C=CCC(OC(C)=O)[C@@H]1[C@@H](N(Cc2cccc3ccccc23)C(=O)Cc2ccc(F)cc2)c2cc(OCCCO)ccc2N1C(=O)c1ccc2ccccc2c1 (stereo not given in full) | 0.301 | -0.247 | 0.114 | 0.131 | 0.7 | -0.328 | 1.03 | 0.117 | 0.0096 | 0.739 (inactive) | 0.107 | -0.156 (inactive) | -1.04 (inactive) | -0.724 (inactive) | 1.06 (inactive) | 0.0722 | -0.0774 | -0.035 | -0.183 | 0.508 |
| COC(=O)[C@@]1(Cc2ccc(OC)cc2)[C@H]2c3cc(C(=O)N(C)C)n(Cc4ccc(C)o4)c3C[C@H]2CN1C(=O)c1ccccc1 | 0.787 | 1.26 | 0.877 | 0.984 | 0.262 | -0.48 | 1.26 | -0.0198 | 1.1 | -18.5 (active) | 0.331 | -1.93 (inactive) | 1.15 (inactive) | -0.568 (inactive) | -0.46 (inactive) | 0.57 | 0.112 | -0.0657 | 0.567 | -0.797 |
| CCOC(=O)C1=CC[C@@H](c2ccccc2F)N(S(=O)(=O)c2ccc(C)cc2)[C@H]1c1ccccc1 | 0.477 | 1.07 | 0.13 | 0.756 | 0.685 | 0.0808 | 1.4 | 0.644 | 0.349 | 1.56 (inactive) | 0.483 | -3.92 (inactive) | 0.0947 (inactive) | 0.827 (inactive) | 0.649 (inactive) | 0.872 | -0.045 | 0.263 | 0.388 | 0.649 |
| CC[C@@H]1O[Si](C(C)C)(C(C)C)c2c1cc(-c1cc(C)c(OC)c(C)c1)nc2-c1ccc(Oc2ccccc2)cc1 | -0.23 | -0.772 | -0.29 | -1.22 | -0.261 | -0.315 | -0.413 | 0.287 | 0.1 | 1.09 (inactive) | -0.216 | 0.0485 (inactive) | -0.523 (inactive) | -0.491 (inactive) | 0.316 (inactive) | -0.21 | -0.231 | -0.851 | -0.542 | 0.305 |
| COc1ccc(C#Cc2ccc3c(c2)[C@]2(C(=O)N3)[C@H](c3ccc(OCCO)cc3)N3[C@H](c4ccccc4)[C@H](c4ccccc4)OC(=O)[C@H]3[C@@H]2C(=O)NC[C@H](O)c2ccccc2)cc1 | 0.825 | 1.23 | 0.116 | 0.928 | 0.789 | 1.05 | -1.54 | 0.906 | 0.887 | -0.0696 (inactive) | 0.501 | -2.47 (inactive) | -0.506 (inactive) | -0.491 (inactive) | -0.808 (inactive) | 0.777 | 0.122 | -0.0854 | 0.327 | 1.32 |
| O=C(NCc1ccc(F)cc1)[C@H]1C[C@H]2C(=O)NCC(=O)N2[C@H]1c1ccc(O)cc1 | 1.63 | -0.121 | 0.0061 | 0.611 | 1.45 | 1.89 | 0.576 | 1.35 | 0.187 | -0.0852 (inactive) | 0.205 | -0.764 (inactive) | 0.3 (inactive) | 0.0124 (inactive) | -0.0067 (inactive) | -0.311 | 0.177 | 0.134 | 1.82 | 1.69 |
| COC(=O)C1=CC(CCCO)=CC(c2cccs2)N(C)C=C1C(=O)OC (stereo not given) | 0.15 | -0.5 | 0.143 | -0.198 | -0.344 | -0.498 | 0.0963 | -0.307 | 0.507 | -0.674 (inactive) | -0.149 | -0.786 (inactive) | 0.321 (inactive) | -0.285 (inactive) | -0.217 (inactive) | 0.0877 | 0.0485 | -0.186 | 1.04 | -0.369 |
